High-throughput results (PubChem)
Sampled rows, rich in hits. Any-hit rate of the full collection: about 12%.
HP1b binding inh: blocks HP1-beta chromodomain binding to methylated histone tails | 390,000 compounds, 0.56% hits | AlphaScreen HP1-beta / biotin-H3K9me3 peptide binding | Potency, µM (doses to about 114 µM), for the others: top-dose activity change, negative = inhibition, hits mostly inhibitors; further: nearly all actives have a fitted effect of over 70% in size
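AlphaScreen: HP1-beta (50 nM) preformed 30 min with biotin-H3(1-18)K9me3 peptide (50 nM) in PBS pH 7.4, 0.01% Tween-20. Compound added for 30 min at RT, then streptavidin donor/nickel chelate acceptor beads (10 ug/mL) for 30 min.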
Sfp PPTase inh: Sfp phosphopantetheinyl transferase inhibition; Biochemical Sfp PPTase activity, qHTS; 310,000 compounds, 3.5% hits; Potency, µM, for the others: largest response in the series, negative = inhibition, usual class: inhibitors; Q9F4F7;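 further: the enzyme is Sfp with the accession as filed and its product quenches rhodamine fluorescence; 0% = enzyme reaction without inhibitor and -100% = no enzyme wells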
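Fluorescence-quenching assay with 15 nM Sfp, 5 uM rhodamine-CoA and 12.5 uM BHQ-2-labelled ybbR peptide in pH 7.6 Hepes/MgCl2 buffer. Enzyme was pre-incubated with compound for 15 min at room temperature. Rate was taken from the 30-min fluorescence change (525/598 nm).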
BAZ2B block: BAZ2B (human) inhibition; 360,000 compounds, 4.4% hits; AlphaScreen BAZ2B-H3K14Ac peptide displacement; Potency, µM (series often up to 114 µM), for the others: at the top dose activity change, negative = inhibition, most hits filed as inhibitors; AID 504333; Q9UIF8; further: on the % scale 0 is the no-effect control and ±100 the full control effect; nearly all actives have a fitted effect of over 60% in size
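Complex of BAZ2B and biotin-H3K14Ac (50 nM apiece) forms over 30 min at RT, then faces library compounds up to 110 uM for another 30 min; AlphaScreen beads added, 20 min dark incubation, luminescence read.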
G9a block: blocks human histone lysine methyltransferase G9a; AID 504332; G9a H3K9 monomethylation, AlphaScreen, 2 h; Potency, µM (highest dose often 102 µM), without a hit: at the top dose activity, negative = inhibition, usual class: inhibitors; 350,000 compounds, 8.8% hits; further: on the % scale 0 is the no-effect control and ±100 the full control effect; nearly all actives have a fitted effect of over 75% in size
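Signal arises when biotinylated H3K9 peptide, once monomethylated, bridges streptavidin donor and antibody-captured acceptor beads. Enzyme at 20 nM was preincubated 15 min with test compounds; peptide 500 nM and SAM 20 uM then reacted for 2 h.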
JMJD2A Tudor inh: inhibitors of human JMJD2A Tudor domain. O75164. AlphaScreen JMJD2A-Tudor / H3K4me3 peptide binding. Potency, µM (doses to about 114 µM), for the others: at the top dose activity change, negative = inhibition, hits mostly inhibitors. 390,000 compounds, 4.4% hits. AID 504339; further: on the % scale 0 is the no-effect control and ±100 the full control effect; nearly all actives have a fitted effect of over 50% in size
L3MBTL1 inh: L3MBTL1 (human) inhibition; Q9Y468; AlphaScreen L3MBTL1–H3K9me1 peptide binding; Potency, µM (series often up to 57.1 µM), inactives show at the highest dose activity, negative = inhibition, hits mostly inhibitors; 230,000 compounds, 0.66% hits; AID 485360; further: on the % scale 0 is the no-effect control and ±100 the full control effect; nearly all actives have a fitted effect of over 60% in size
Target sequence (Q9Y468 whole entry, looked up): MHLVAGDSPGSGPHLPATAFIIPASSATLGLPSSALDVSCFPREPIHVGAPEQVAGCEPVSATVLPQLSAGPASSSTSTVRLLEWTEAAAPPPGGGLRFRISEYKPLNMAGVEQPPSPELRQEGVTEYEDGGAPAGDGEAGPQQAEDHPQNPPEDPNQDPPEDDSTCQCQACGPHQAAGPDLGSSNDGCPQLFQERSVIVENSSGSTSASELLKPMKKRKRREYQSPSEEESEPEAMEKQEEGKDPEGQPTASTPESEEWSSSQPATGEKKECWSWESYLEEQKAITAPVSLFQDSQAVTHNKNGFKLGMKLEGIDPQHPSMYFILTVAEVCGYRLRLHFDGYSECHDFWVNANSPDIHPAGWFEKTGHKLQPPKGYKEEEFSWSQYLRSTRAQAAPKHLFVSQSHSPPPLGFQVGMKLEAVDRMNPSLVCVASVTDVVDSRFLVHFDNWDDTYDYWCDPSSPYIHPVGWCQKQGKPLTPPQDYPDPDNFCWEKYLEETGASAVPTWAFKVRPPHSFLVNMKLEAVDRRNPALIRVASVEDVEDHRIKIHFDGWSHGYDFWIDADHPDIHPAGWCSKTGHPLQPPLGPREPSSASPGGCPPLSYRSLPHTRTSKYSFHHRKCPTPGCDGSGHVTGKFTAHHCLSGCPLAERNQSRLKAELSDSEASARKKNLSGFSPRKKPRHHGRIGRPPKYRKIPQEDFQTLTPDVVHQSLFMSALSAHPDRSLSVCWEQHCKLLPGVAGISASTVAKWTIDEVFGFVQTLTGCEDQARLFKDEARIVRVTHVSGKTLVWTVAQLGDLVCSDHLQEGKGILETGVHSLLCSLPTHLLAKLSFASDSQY
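Read-out is AlphaScreen signal from streptavidin donor and nickel chelate acceptor beads (10 ug/mL final each) bridging L3MBTL1 (50 nM) and biotinylated K9-monomethylated H3(1-15) peptide (75 nM), after 30 min compound exposure at room temperature.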
* = called active by the depositor; [ ] = remark or other dose. The call rests on the fitted dose curve; in most records, active means well fitted curve in the direction sought with a large enough effect; inconclusive means small, poorly fitted or top-dose-only effect, or another doubt; inactive means no such curve, though single readings can be large; an effect the other way counts as inactive or inconclusive. Potency means the concentration at half of the fitted maximal effect.

How did Cc1cc(C(=O)CSc2nnc(N)s2)c(C)n1Cc1ccco1 do in these assays?
HP1b binding inh: 9%; Sfp PPTase inh: 10%; BAZ2B block: -38%; G9a block: 40µM*; JMJD2A Tudor inh: -6%

How did COc1c(O)ccc(/C=C(\C#N)c2nc3ccccc3[nH]2)c1[N+](=O)[O-] do in these assays?
HP1b binding inh: inconclusive; Sfp PPTase inh: -16%; BAZ2B block: 40µM*; G9a block: 7.9µM*; JMJD2A Tudor inh: inconclusive; L3MBTL1 inh: -13%

What do the screens show for `CCCS(=O)(=O)c1nc(S(=O)(=O)c2ccc(C)cc2)c(N2CCc3ccccc3C2)s1`?
HP1b binding inh: 28%; Sfp PPTase inh: -9%; BAZ2B block: 24%; G9a block: 35µM*; JMJD2A Tudor inh: -10%; L3MBTL1 inh: 20%

Results for Cc1ccc(C)c(N/C(N)=N/c2nc(C)cc(C)n2)c1 ?
HP1b binding inh: 31%; Sfp PPTase inh: -9%; BAZ2B block: -33%; G9a block: 29%[0.501 µM]; JMJD2A Tudor inh: -4%; L3MBTL1 inh: -6%

What do the screens show for `CN1CCc2c(sc(NC(=O)Cc3ccc(F)cc3)c2C(N)=O)C1`?
HP1b binding inh: 24%; Sfp PPTase inh: 8%; BAZ2B block: -4%; G9a block: 3%[59 µM]; JMJD2A Tudor inh: -12%

What do the screens show for `CCN1CCN(C(=O)c2ccc(Cl)c(S(=O)(=O)N(C)c3ccccc3)c2)CC1`?
HP1b binding inh: 14%; BAZ2B block: -1%; G9a block: 18µM*; JMJD2A Tudor inh: -9%; L3MBTL1 inh: 0%

Results for O=C(c1ccc(S(=O)(=O)NCC2CCCO2)cc1)N1CCc2ccccc21 (stereo not drawn) ?
HP1b binding inh: 5%; Sfp PPTase inh: 8%; BAZ2B block: 4%; G9a block: -8%[59 µM]; JMJD2A Tudor inh: -15%; L3MBTL1 inh: -11%[11.4 µM]

How did Cc1noc(NS(=O)(=O)c2ccc(NC(=O)CSc3nc4ccccc4s3)cc2)c1C do in these assays?
HP1b binding inh: -31%; Sfp PPTase inh: 50µM*; BAZ2B block: -15%; G9a block: 8.9µM*; JMJD2A Tudor inh: inconclusive; L3MBTL1 inh: -12%

Results for Cc1ccc2cc3cc(C(=O)NCCCN4CCc5ccccc5C4)oc3nc2c1 ?
HP1b binding inh: 5%; Sfp PPTase inh: -21%; BAZ2B block: -9%; G9a block: inconclusive; JMJD2A Tudor inh: -2%[11.4 µM]; L3MBTL1 inh: 1%

Results for CC(NNC(=O)c1ccccc1)c1ccccc1 (stereo not drawn) ?
Sfp PPTase inh: 31%; G9a block: 4%[12.7 µM]

How did Cn1nc(C(=O)Nc2ccc(S(=O)(=O)N3CCCCC3)cc2)c2ccccc2c1=O do in these assays?
HP1b binding inh: 14%; Sfp PPTase inh: -2%; BAZ2B block: -27%; G9a block: inconclusive; JMJD2A Tudor inh: -19%; L3MBTL1 inh: 9%

Results for Fc1ccc(-c2cn3cc(Cc4ccc(Cl)cc4)sc3n2)cc1 ?
HP1b binding inh: 40%; BAZ2B block: -14%; G9a block: 11%[59 µM]; JMJD2A Tudor inh: -1%

How did COc1cc(/C=C2/C(=O)NN(c3ccc(Cl)cc3)C2=O)cc(OC)c1O do in these assays?
HP1b binding inh: inconclusive; Sfp PPTase inh: -2%; BAZ2B block: 35µM*; G9a block: inconclusive; JMJD2A Tudor inh: 50µM*

Results for c1ccc(Nc2c(-c3c[nH]c4ccccc34)nc3ccccn23)cc1 ?
HP1b binding inh: inconclusive; BAZ2B block: -26%; G9a block: inconclusive; JMJD2A Tudor inh: inconclusive

How did COC(=O)c1[nH]c(C)c(/C(O)=C2\C(=O)C(=O)N(CCN(C)C)C2c2cc(OC)ccc2OC)c1C (stereo not drawn) do in these assays?
HP1b binding inh: 28%; Sfp PPTase inh: -1%; BAZ2B block: -32%; G9a block: 50µM*; JMJD2A Tudor inh: inconclusive; L3MBTL1 inh: 2%

How did CC(=O)N1c2ccc(S(=O)(=O)NCC3CCC(C(=O)Nc4cccc(C)c4C)CC3)cc2CC1C (stereo not drawn) do in these assays?
HP1b binding inh: 32%; BAZ2B block: -31%; G9a block: -11%[59 µM]; JMJD2A Tudor inh: -4%
